This is an account of results in PubChem BioAssay AID504660 (National Center for Advancing Translational Sciences (NCATS), 2011).

SMILES strings stand for the structures. Values joined by “and” are separate entries in the source; they are usually repeats but may differ in a detail not shown here. Equal entries are not always repeated. Hit rate of the full screen: of about 360,000 compounds, about 3,700 (1%) were called active. Cut-off read from the data, not from the text of the source: active = activation above about 30%; inactive = the rest. The full list was thinned out, with actives kept by preference. Some structures have more than one record in an assay (separate samples or runs), and their calls can disagree.

Sequence of D(1A) dopamine receptor (Homo sapiens) (P21728 whole entry, looked up): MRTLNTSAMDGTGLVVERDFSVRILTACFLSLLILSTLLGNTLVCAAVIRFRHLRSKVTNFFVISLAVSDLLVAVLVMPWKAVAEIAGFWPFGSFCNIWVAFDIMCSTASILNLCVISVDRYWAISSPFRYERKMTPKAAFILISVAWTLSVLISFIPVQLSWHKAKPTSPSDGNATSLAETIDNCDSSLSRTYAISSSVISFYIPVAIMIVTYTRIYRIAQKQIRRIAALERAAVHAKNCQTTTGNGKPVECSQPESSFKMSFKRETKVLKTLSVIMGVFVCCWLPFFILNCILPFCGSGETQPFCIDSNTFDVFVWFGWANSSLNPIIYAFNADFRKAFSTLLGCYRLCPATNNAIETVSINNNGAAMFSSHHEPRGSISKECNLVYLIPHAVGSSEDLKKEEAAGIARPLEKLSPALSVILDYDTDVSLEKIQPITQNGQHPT

This test has as its target D(1A) dopamine receptor (Homo sapiens) (UniProt P21728). As to the kind of experiment: Allosteric Agonists of the Human D1 Dopamine Receptor: qHTS. Note: 0% is about no effect. To be noted: HEK293 T-REx D1 cells, calcium flux, agonist mode; at 2 µM; stronger effect = higher value. A digest of the protocol:
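Agonism was scored from calcium flux recorded over 180 s (1 read/s) after pintool compound addition, following a 10-cycle baseline. Cells were inducible force-coupled HEK293 TREx D1, plated overnight at 30 C and loaded with no-wash calcium dye.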
Consider `O=C(NCc1ccc2c(c1)CCN2C(=O)c1ccccc1)c1ccccc1`, for which the activation is 2.65% (inactive).

As for `Cc1cc(=O)n(CC(=O)Nc2cccc([N+](=O)[O-])c2)c(-n2nc(C)cc2C)n1`, the activation is -0.478% (inactive). In the case of `Cc1ccc(C(=O)N2c3ncnn3C3(CCCCC3)[C@@H]3CCCC[C@@H]32)cc1`, the activation was -0.224% (inactive).

With `CCOc1cccc(CC(=O)N2CCc3c([nH]c4ccccc34)C2c2ccc(F)cc2)c1OCC` (stereo not given), the activation was 2.49% (inactive). With `COc1ccc(CCn2cc3c(c2-c2ccc(Br)cc2)c(=O)n(C)c(=O)n3C)cc1OC`, the activation was 0.633% (inactive).

On to `Cc1ccc(NC(=O)NC(C)c2c(-n3cccc3)sc(C)c2C)c(C)c1` (stereo not given), for which the activation was -1.09% (inactive). `CN(C)CCCNC(=O)/C=C/c1ccc(OCc2c(F)cccc2Cl)cc1`: the activation is 20.4% (inactive). Turning to `CCOCCCNC(=O)c1ccc2nc(CCc3ccccc3)oc2c1`, the activation is 0.808% (inactive). With `CC(=O)c1ccc(NC(=O)CSc2nnc(NC(=O)Nc3ccccc3)s2)cc1` the figure was 2.71% (inactive); with `CC(C)(CCl)C(=O)Nc1ccc(Sc2ccc(F)cc2)cc1`, 32.5% (active); with `CCCc1cc(=O)n2[nH]c(NCc3ccc(CC)cc3)nc2n1`, 1.79% (inactive). Take `COC(=O)c1sc(-c2ccc(C(C)(C)C)cc2)cc1NC(=O)/C=C/C(=O)O`: the activation is 33% (active).

As to `Cc1cc(NC(=O)C2CCC(CNS(=O)(=O)c3ccc(Br)s3)CC2)ccc1Br` (stereo not given), the activation was 9.94% (inactive). On to `CCOC(=O)C1CCCN(C(=O)Cn2ncc3c(C)n(Cc4ccc(F)cc4)c(C)c3c2=O)C1` (stereo not given), for which the activation is 5.3% (inactive). Consider `CCc1nnc(SCc2nc(-c3cccc(C)c3)oc2C)c2cc3sc(C)cc3n12`, for which the activation is 1.16% (inactive). With `Cc1ccc2nc(COc3cccc(NC(=O)c4ccccc4Cl)c3)cc(=O)n2c1` the figure was 0.0743% (inactive); with `COc1ccc(NC(=O)c2ccc3oc(=O)c(S(=O)(=O)c4ccc(F)cc4)cc3c2)c(OC)c1`, -0.0208% (inactive). With `Cc1ccc(S(=O)(=O)N2[C@@H](c3ccccc3F)C(C(=O)O)=CC[C@H]2c2ccc(Cl)cc2)cc1`, the activation is 3.48% (inactive). As to `CCN(Cc1ccccc1)C(=O)Cc1ccc(OC)c(S(=O)(=O)N2CCOCC2)c1`, the activation was 3.33% (inactive).

Turning to `COCCn1cnc2c1c(=O)n(CC(=O)NN)c(=O)n2Cc1ccccc1`, the activation was 1.04% (inactive). As to `Cc1ccccc1OCc1ccc(-c2nc(C#N)c(N3CCCCC3)o2)o1`, the activation was 1.07% (inactive). `CCc1ccc(NC(=O)Cn2nnc(C(=O)NCc3ccc4c(c3)OCO4)c2N)cc1`: the activation is 0.807% (inactive).

Consider `CSc1ccccc1-c1nnc(NC(=O)c2ccc3c(c2)OCCO3)o1`, for which the activation was 0.0799% (inactive).

As to `Oc1ccc(Cl)cc1C1C=C(c2ccc3c(c2)OCO3)NC(c2c(F)cccc2Cl)N1` (stereo not given), the activation is 21.1% (inactive). With `CC(C)CCn1cnc2c1c(=O)n(CC(=O)NC(N)=O)c(=O)n2Cc1ccccc1` the figure was 1.24% (inactive); with `CCOc1ccc(CCNC(=O)c2c(C)oc3ncn(C)c(=O)c23)cc1`, 0.93% (inactive); with `O=[S+]([O-])(c1ccc2c(c1)OCCO2)N1CCN([S+](=O)([O-])c2c(Cl)cc(Cl)cc2Br)CC1`, 0.0145% (inactive). With `O=C(c1ccc(F)cc1)n1c(=S)nc2ccccn21` the figure was 2.37% (inactive). In the case of `CCc1c(C)sc(NC(=O)C2c3ccccc3Oc3ccccc32)c1C(=O)OC(C)C`, the activation was -0.651% (inactive).

As for `O=c1c(-c2ccc(Cl)cc2)[n+]([O-])c2ccccc2n1OCc1nc2ccccc2[nH]1`, the activation was -0.955% (inactive). For the molecule `O=C(NCCCN1CCOCC1)c1cc(-c2ccccc2F)no1`, the activation is 2.58% (inactive). With `CSCCC(NC(=O)COc1ccccc1)C(=O)OCCOc1ccc(Br)cc1` (stereo not given) the figure was 30.8% (active); with `Cc1ccc(Cl)cc1NC(=O)CCC(=O)N1CC(C)Sc2ccccc21` (stereo not given), 0.39% (inactive). With `O=C(Nc1cccc(-c2nc3ccccc3o2)c1)c1cccc(Br)c1` the figure was 11.1% (inactive); with `COc1ccccc1-c1noc(CSc2nnc(-c3ccccc3)n2-c2ccc(C)c(C)c2)n1`, 0.886% (inactive); with `CC(C)(C)CC(C)(C)NCC(O)COCCOc1ccc(Br)cc1` (stereo not given), 171% (active).

As for `CCN(CC)S(=O)(=O)c1ccc2c(c1)N(CC(=O)NCC(C)c1ccccc1)C(=O)CO2` (stereo not given), the activation is 4.4% (inactive). With `CC(C)(C)NCCCOc1ccc(Cl)cc1C(C)(C)C` the figure was 59.2% (active). With `Cc1ccc(C(=O)Nc2nc(-c3ccccc3)ns2)cc1` the figure was -0.0471% (inactive). With `CC(C)(C)C(=O)/C(C#N)=C/c1ccc(O)cc1`, the activation was 6.88% (inactive). As to `Cc1ccc(O)c(NC(=O)CCS(=O)(=O)c2nc(-c3ccc4c(c3)OCO4)cc(C(F)(F)F)n2)c1`, the activation is 5.29% (inactive). For `Cc1ccc(CN2CCC(n3nccc3NC(=O)CCCc3ccccc3)CC2)o1`, the activation was 1.76% (inactive). With `Cn1c(=O)c(=O)n(C)c2cc(NC(=O)c3ccccc3Br)ccc21` the figure was 0.667% (inactive); with `COc1ccc(CN2CCC(n3nccc3NC(=O)CCCc3ccccc3)CC2)cc1C`, 37.7% (active). On to `COc1cc(CNCCSc2nnnn2C)ccc1OCc1c(F)cccc1Cl`, for which the activation is 5.58% (inactive). Take `O=C(CCCN=C1NS(=O)(=O)c2ccccc21)OCC(=O)c1ccc(F)c(F)c1`: the activation was 68.2% (active). With `Cc1ccc(NC(=O)CSc2nc3c(c(=O)[nH]2)CN(Cc2ccc4c(c2)OCO4)CC3)cc1C` the figure was 2.15% (inactive); with `CCC1CN(S(=O)(=O)c2cc(-c3cc(C)no3)ccc2C)c2cc(C)ccc2O1` (stereo not given), 8.44% (inactive). `O=C(CCc1ccccc1)Nc1nn[nH]n1`: the activation is 3.14% (inactive). Regarding `COc1ccccc1CNC(=O)C(=O)NCC(c1cccs1)S(=O)(=O)c1cccs1` (stereo not given), the activation was 7.48% (inactive). Turning to `COc1cc(C(=O)NCc2ccncc2)cc(Br)c1OCc1ccccc1`, the activation was 62.9% (active). As to `COc1ccc(OC)c(-c2nc(C(N)=O)c3c(n2)n(-c2ccc4c(c2)OCO4)c(=O)n3C)c1`, the activation was -1.26% (inactive).

As for `COc1ccc(CNC(=O)Cn2nnc(-c3ccc(S(C)(=O)=O)cc3)n2)cc1`, the activation is -0.202% (inactive). As to `COc1ccc(C(=O)CN2C(=O)NC(C)(c3ccc(C)cc3)C2=O)cc1OC` (stereo not given), the activation was 26.6% (inactive).

As for `O=C(Nc1ccc(F)cc1F)c1cnn(-c2ccc(F)cc2)c1-n1cccc1`, the activation is 2.54% (inactive). Consider `Cc1cccc(Nc2cc(C)nc(-n3nc(C)cc3C)n2)c1`, for which the activation was -1.13% (inactive).

As to `CN(Cc1ccccc1)CC(O)COc1ccc(CNCc2cc3ccccc3s2)cc1` (stereo not given), the activation is 36.8% (active). Take `CCOC(=O)c1cc(-c2ccccc2)n(CCC(=O)Nc2ccccc2CC)c1C`: the activation is 5.65% (inactive).

As to `CC1(c2ccc(Cl)cc2)NC(=O)N(CC(=O)c2ccc3c(c2)OCO3)C1=O` (stereo not given), the activation was 53.1% (active). Consider `CC(=O)N1c2ccccc2N(Cc2ccc([N+](=O)[O-])cc2)C(=O)C1(C)C`, for which the activation is 2.19% (inactive). Consider `CC(C)NC(=O)c1nn(-c2ccccc2F)nc1CO`, for which the activation is 1.01% (inactive). As for `Cc1cccc(NC(=O)N2CCN(C)c3ncccc32)c1C`, the activation was 33.9% (active). For the molecule `Cc1nn(-c2ccc(N3CCCCC3)nn2)c(C)c1CCC(=O)NCc1ccccc1F`, the activation was -0.954% (inactive). Consider `CCC(=O)c1ccc(OCC(=O)N(CC)CC2COc3ccccc3O2)cc1` (stereo not given), for which the activation was 3.24% (inactive). For the molecule `COc1cc(NC(=O)NCC2CCN(Cc3ccc(C)cc3)CC2)cc(OC)c1OC`, the activation is 2.18% (inactive) and 0.967% (inactive). With `Nc1c(C(=O)c2cccs2)sc2nsc(SCCN3CCCCC3)c12` the figure was 257% (active); with `COc1ccc(C(=O)NC(=O)CSc2nnc(-c3ccco3)n2-c2ccccc2)cc1`, 1% (inactive); with `O=C1C(F)N([S+](=O)([O-])c2ccc3c(c2)OCCO3)CCN1[S+](=O)([O-])c1c(F)cccc1F` (stereo not given), -0.431% (inactive). For `COc1c(F)c(F)c(C(=O)O)c(Nc2ccccc2C)c1F`, the activation was 1.04% (inactive). In the case of `COCCCNC(=S)N1CCN(c2nc(-c3cccc(OC)c3)cs2)CC1`, the activation was 6.03% (inactive). `CCn1cc(C(=O)NCc2ccccc2)c(=O)c2cc(S(=O)(=O)N3CCCCC3)ccc21`: the activation was 1.41% (inactive).

Regarding `CSc1nc(-c2ccc(F)cc2)nc2c1Cc1c(CO)cnc(C)c1O2`, the activation was 1.34% (inactive). For `Cc1cc(C)c2sc(NC(=O)c3ccc(S(=O)(=O)N4CCCC4)cc3)nc2c1`, the activation was -0.497% (inactive).

With `Cc1cc(OCCN2CCCC2)ccc1C(C)C`, the activation was 2.99% (inactive). With `Cc1ccc(-c2nc3cccc(C)n3c2Nc2ccc3c(c2)OCCO3)cc1` the figure was -0.166% (inactive). Turning to `O=C(CSc1ncc(CO)n1Cc1ccc(Cl)cc1)NCc1ccc(F)cc1`, the activation was -0.41% (inactive). On to `CCc1cc(C(=O)c2ccc(OC)cc2)c(NC(=O)CN2CCN(C)CC2)s1`, for which the activation is 32.2% (active). As to `CCCN1C(=O)C(Cc2nc3ccccc3c(=O)n2-c2ccccc2)c2cc(C)ccc21` (stereo not given), the activation is 5.26% (inactive) and 5.84% (inactive). For the molecule `COc1cc(OC)c(NC(=O)c2cc(S(=O)(=O)N3CCCC3)cn2C)cc1Cl`, the activation is 0.318% (inactive). On to `Oc1ccccc1-c1nc(/C=C/c2ccc(F)cc2)no1`, for which the activation was 5.78% (inactive).

For `CC(C)c1ccc(OCC(O)CN2CCN(c3ccccn3)CC2)cc1` (stereo not given), the activation is 2.28% (inactive).

With `COc1ccc(S(=O)(=O)c2c(Nc3ccc(C)cc3)sc(C(=O)c3ccc(C)cc3)c2N)cc1`, the activation is 56.2% (active). As for `COc1ccc(C(=O)CSc2n[nH]c(N)n2)cc1`, the activation was -2.12% (inactive).

For the molecule `CC(=O)N1CCc2cc(Br)cc(S(=O)(=O)CCC(=O)NCCc3ccc(Cl)cc3)c21`, the activation was 1.1% (inactive). Take `O=C(O)CCCCCCCCc1cn(CN2C(=O)c3ccccc3C2=O)nn1`: the activation was 2.36% (inactive). In the case of `Cc1c(Cl)cccc1NC(=O)C1CCCN(C(=O)c2cnn(-c3ccccc3)c2-n2cccc2)C1` (stereo not given), the activation is 4.43% (inactive). With `Cc1c2cnn(-c3ccccc3)c(=O)c2c(C)n1CCCC(=O)N1CCN(C)CC1` the figure was 0.261% (inactive); with `COc1ccccc1OCCNCC(O)COc1cccc2[nH]c3ccccc3c12` (stereo not given), 17.7% (inactive) and 34% (active).

As for `O=C(Nc1nccs1)C1CCCN1S(=O)(=O)c1cccc2cccnc12` (stereo not given), the activation is 0.517% (inactive).

Take `COc1ccc(CCNC(=O)c2ccc(CS(=O)(=O)c3ccc(Br)cc3)o2)cc1OC`: the activation was 17.3% (inactive).
